Results published in PubChem BioAssay AID463173 (ICCB-Longwood Screening Facility, Harvard Medical School, 2010).
Screen size: about 52,000 compounds; about 4,300 (8.3%) were called active. This is one part of a sample in which actives are shown more often than they occur. Values without a mark were called inactive. No stated cut-off is given here; in the data, active means survival mostly below about 52% (no sharp cut-off); inactive means mostly above about 56%.

These compounds were tested on DeltatarO mutant (assay: growth inhibition of S. aureus wild type versus tarO mutant, primary screen, teichoic acid synthesis inhibitors, RN4220, OD600 (AID 463173)). Settings: OD600, 18 h, stronger effect = lower value, screened at 18.75 µg/mL (by protocol).

Structure (SMILES) | survival
Cc1ccc2c(c1)N(CC(=O)N(Cc1cccnc1)C1CCCC1)C(=O)C(C)O2 (stereo not drawn) | 97%
CCCC(=O)NCCc1ccc(F)cc1 | 119%
CCOc1ccc(-n2c(-c3ccc(OC)cc3)cc3c2CC(C)(C)CC3=O)cc1 | 15% (active)
CCOC(=O)c1ccccc1NC(=O)c1nn(C)c2c1COc1ccccc1-2 | 59%
CCOc1ccc(NC(=O)Cn2c(=O)n(CC(=O)NCCc3ccccc3)c(=O)c3sccc32)cc1 | 71%
COc1ccc(C(=O)c2sc3nc(-c4ccc(C)cc4)cc(C(F)(F)F)c3c2N)cc1 | 134%
COC(=O)c1c(NC(=O)c2cc(=O)c3ccc(C)c(C)c3o2)sc2c1CCCC2 | 84%
COc1ccc(CNC(=O)CN2CCSc3ccccc32)c(OC)c1 | 120%
Cc1ccc(NC2=C(c3ccc(C(F)(F)F)cc3)C(=O)c3ccccc32)cc1F | 28% (active)
COc1ccc(S(=O)(=O)N(C)CC(=O)NCc2ccc3c(c2)OCO3)cc1 | 89%
Cc1cccc(-c2nc3c4ccccc4n(Cc4cccc(Cl)c4)c(=O)n3n2)c1 | 97%
Cc1ccc(C)c(NC(=O)C2CCN(S(=O)(=O)c3c(C)noc3/C=C/c3cccs3)CC2)c1 | 63%
Cc1ccc(C)c(Nc2nnc(-c3ccc(C)c(S(=O)(=O)N4CCCCC4)c3)c3ccccc23)c1 | 119%
CCCCC(=O)OC1=C(C(=O)c2ccccc2)N(C)S(=O)(=O)c2ccccc21 | 104%
Cc1ccc(-c2nnc(SCC(=O)N3CCCc4ccccc43)o2)cc1 | 63%
CCOC(=O)c1cc(-c2ccccc2)n(CCC(=O)NCCc2ccccc2)c1C | 0% (active)
Cc1ccc(-c2nc3ccccc3[nH]2)cc1NC(=O)C(C)C | 70%
COc1ccc(CC(=O)NCc2ccc3c(c2)CCN3C(=O)c2ccccc2)cc1OC | 82%
CCOC(=O)c1c(NC(=O)c2nc(SCC)ncc2Cl)sc(C(C)=O)c1C | 75%
COCCCNC(=O)c1ccc(Cn2c(=O)c3ccccc3n(Cc3ccc(Cl)cc3)c2=O)cc1 | 89%
CCc1cnc2c(c1SCC(=O)NCc1ccc(F)cc1)c(=O)n(C)c(=O)n2C | 119%
CC1CCC(Nc2ncnc3onc(-c4ccc(F)cc4)c23)CC1 (stereo not drawn) | 82%
OCc1cnc(SCc2ccccc2F)n1Cc1ccc(F)cc1 | 87%
Cc1cc(O)c(CN2CCN(c3ccc(F)cc3)CC2)c2oc(=O)cc(C)c12 | 46%
Cc1ccc(-n2ncc(C(=O)NCCN3CCN(C)CC3)c2C2CCN(C(=O)OC(C)(C)C)CC2)c(C)c1 | 92%
COc1ccc(OC)c(CNCc2c(C(=O)O)n(Cc3cccc(F)c3)c3cc(OC)ccc23)c1 | -1% (active)
CCc1ccc(OCC(=O)Nc2ccc(S(=O)(=O)Nc3onc(C)c3C)cc2)cc1 | 73%

Structure (SMILES) | survival
CCCn1c(NCc2ccccc2C)nc2ccccc21 | 108%
Cc1ccc(NC(=O)CN2C(=O)c3ccccc3Sc3ccc(C(=O)N4CCOCC4)cc32)c(Cl)c1 | -5% (active)
N#Cc1cccc(NC(=O)C2CCN(c3ncccn3)CC2)c1 | 66%
CCOC(=O)COc1cc(C)c(Cl)cc1C(=O)c1ccn2nc(-c3ccc(OC)cc3)cc2n1 | 92%
Cc1cc(C)cc(N(C)S(=O)(=O)c2nnc(NC(=O)COc3ccc(Cl)cc3)s2)c1 | 80%
Cc1cccn2c(=O)cc(COc3ccc(NC(=O)COc4ccc(F)cc4)cc3)nc12 | 89%
O=C(c1ccc(CS(=O)c2ccccc2Cl)o1)N1CCN(c2cccc(C(F)(F)F)c2)CC1 (stereo not drawn) | 60%
COc1ccc(OC)c(NC(=O)c2cc(S(=O)(=O)NCCc3ccc(Cl)cc3)ccc2F)c1 | 70%
COc1ccc(Br)cc1[C@@H]1Nc2ccc(C(=O)O)cc2[C@@H]2C=CC[C@@H]21 | 36% (active)
N#CC(C#N)=Cc1cn(-c2ccccc2)nc1-c1ccccc1 | 68%
COc1ccc(-c2noc(CNC(=O)c3ccccc3Br)n2)cc1 | 51%
COc1ccc(C(=O)CSc2nc(C)cc(C)n2)cc1C | 104%
CCOC(=O)c1ccc2c(c1)sc1nc(-c3ccc(OCC)cc3)cn12 | 44% (active)
Cc1ccc(Cl)cc1N1CCN(CCCNc2ncnc3onc(-c4ccc(F)cc4)c23)CC1 | 80%
CCOC(=O)COc1ccc(CC)cc1C(=O)c1ccn2nc(-c3ccc(C)cc3)cc2n1 | 75%
CCn1cc(C2N3CC4(CC)CN2CC(CC)(C3)C4=O)c2ccccc21 (stereo not drawn) | 73%
Fc1ccc(-c2cc(-c3nc(-c4cccc(Cl)c4)no3)[nH]n2)cc1 | 88%
CCC(C)NC(=O)c1cc(-c2cccc(OC)c2)on1 (stereo not drawn) | 32% (active)
COc1cc(NC(=O)CCCSc2nc(-c3ccco3)cc(C(F)(F)F)n2)cc(OC)c1OC | 38% (active)
CCCCNC(=O)c1ccc2c(c1)N(CC)C(=O)c1ccccc1S2 | 102%
O=C(c1cc2ccc3cccnc3c2[nH]1)N1CCN(c2cccc(C(F)(F)F)c2)CC1 | 0% (active)
Oc1ccc(Nc2nc(-c3ccc(O)cc3)cs2)cc1 | 1% (active)
CCC(=O)N1CCc2cc(S(=O)(=O)NC(CC(C)C)C(=O)NCc3ccc(C)cc3)ccc21 (stereo not drawn) | 97%
CCOc1cc(C2Sc3ccccc3NC3=C2C(=O)c2ccccc23)ccc1O (stereo not drawn) | 48%
CC(=O)Nc1nonc1NC(C)=O | 87%
Cc1cc(C)c(NC(=O)Nc2csc3c2CCCC3)c(C)c1 | 78%
